PubChem BioAssay (NCATS)
Inconclusive results are not listed. Active and inactive are the calls of the source. Calls follow the shape of the dose curve; as a rule, active = well fitted cell-killing curve with a large enough effect; inconclusive = small, poorly fitted or top-dose-only effect, or effect the other way; inactive = no such curve, though single readings can be large or run the other way.

Assay: Quantitative High-Throughput drug screen in 47 multiple myeloma cell lines against the NCATS MIPE library collection: KMS12BM_JCRB cell viability assay (AID 1918971); also: nearly all actives have a fitted effect of over 35% in size
Details: KMS12BM myeloma viability, CellTiter-Glo ATP, 48 h; series mostly up to 45.8 µM
Method in brief: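 Steps: seed 500 cells per well; pin-transfer MIPE 4.0 library; incubate 48 h at 37C, 5% CO2, humidified; add CellTiter-Glo, 5 min room temperature; read luminescence.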
Potency is read from the fitted curve at half-maximal effect.

SMILES	Potency
CC(C)N(CCNC(=O)CN1CCCC1=O)C(C)C	11.8 µM (active)
CC[C@@]1(O)C(=O)OCc2c1cc1n(c2=O)Cc2cc3ccccc3nc2-1	0.166 µM (active)
COc1ccc2c(c[n+](C)c3c4cc5c(cc4ccc23)OCO5)c1OC	3.72 µM (active)
O=S(=O)(CC1CS1)c1ccc(Oc2ccccc2)cc1 (stereo unspecified)	26.4 µM (active)
CO[C@H]1CCC(O[C@H]2C[C@H]([C@]3(C)CC[C@]4(C[C@H](O)[C@@H](C)[C@@H]([C@@H](C)C=C(C)C(=O)[C@H](C)C[C@H](C)C(=O)O)O4)O3)O[C@]3(O[C@@H]([C@H]4O[C@@](O)(CO)[C@H](C)C[C@H]4C)C[C@H]3C)[C@H]2C)O[C@H]1C (stereo partly specified)	0.0833 µM (active)
C[C@]12CCC(=O)C(O)=C1CC[C@@H]1[C@H]3CCC(=O)[C@@]3(C)CC[C@@H]12	20.9 µM (active)
O=C(N[C@H]1CN2CCC1CC2)c1ccc(Cl)cc1	inactive
COc1ccc2c(c1)CN(C)CC2c1ccc(Cl)c(Cl)c1 (stereo unspecified)	20.9 µM (active)
CCNC(=O)C[C@@H]1N=C(c2ccc(Cl)cc2)c2cc(OC)ccc2-n2c(C)nnc21	0.235 µM (active)
O=S(=O)(F)Cc1ccccc1	inactive
Cc1c(C(=O)Nc2cccc(C(F)(F)F)c2)cc(-c2ccccc2)n1CCCN1CCOCC1	13.2 µM (active)
CCCN1CCO[C@@H]2c3cc(O)ccc3OC[C@@H]21	14.8 µM (active)
COc1ccc2c(c1)[C@]13CCCCC1C(C2)N(C)CC3 (stereo partly specified)	inactive
O=c1[nH]c2ccccc2n1C1CCN(Cc2ccc(-c3[nH]c4cc5ncnc5cc4nc3-c3ccccc3)cc2)CC1	20.9 µM (active)
C[C@]12COC(=O)C[C@@H]1CC[C@@H]1[C@H]2CC[C@@]2(C)[C@H]1CC[C@]2(C)O	1.18 µM (active)
c1ccc2c(CN3CCNCC3)cccc2c1	inactive
CC(=O)O[C@@]12CO[C@H]1C[C@H](O)[C@@]1(C)C(=O)[C@H](O)C3=C(C)[C@@H](O)C[C@@](O)([C@@H](OC(=O)c4ccccc4)[C@@H]21)C3(C)C	1.48 µM (active)
CC(=O)N(C)c1cccc(-c2ccnc3c(C(=O)c4cccs4)cnn23)c1	inactive
CN(C)NC(=O)CCC(=O)O	7.43 µM (active)
C[C@@]12OC(=O)[C@]1([C@@H](O)[C@@H]1C=CCCC1)NC(=O)[C@H]2CCCl	0.0235 µM (active)
COc1cc([C@@H]2c3cc4c(cc3[C@@H](O)C3COC(=O)C32)OCO4)cc(OC)c1O (stereo partly specified)	0.0418 µM (active)
CC1(N2CCC(n3c([C@@H]4CCCNC4)nc4ccccc43)CC2)CCCCCCC1	20.9 µM (active)
C[C@@H]1O[C@@H](O[C@@H]2C=C3CC[C@@H]4[C@@H](CC[C@]5(C)[C@H](c6ccc(=O)oc6)CC[C@@]45O)[C@@]3(C)CC2)[C@H](O)[C@H](O)[C@H]1O	0.0187 µM (active)
O=C(Nc1ccncc1)C(=O)c1cn(Cc2ccc(Cl)cc2)c2ccccc12	0.148 µM (active)
COc1ccc(CC2NCCc3cc(OC)c(OC)cc32)cc1OC (stereo unspecified)	inactive
CC=C(C)C(=O)N[C@@H](c1ccccc1)[C@@H](O)C(=O)O[C@H]1C[C@@]2(O)[C@@H](OC(=O)c3ccccc3)[C@@H]3[C@]4(OC(C)=O)CO[C@@H]4C[C@H](O)[C@@]3(C)C(=O)[C@H](OC(C)=O)C(=C1C)C2(C)C	inactive

Assay: Quantitative High-Throughput drug screen in 47 multiple myeloma cell lines against the NCATS MIPE library collection: KMS12PE_JCRB cell viability assay (AID 1918972); also: nearly all actives have a fitted effect of over 30% in size
Details: KMS12PE myeloma viability, CellTiter-Glo ATP, 48 h; series mostly up to 45.8 µM
Method in brief: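 We plated 500 myeloma cells per well, pinned in MIPE 4.0 compounds, and incubated for 48 hours at 37C. ATP was then quantified with CellTiter-Glo, with DMSO and media-only wells defining 100% and 0%.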

SMILES	Potency
CC(C)N(CCNC(=O)CN1CCCC1=O)C(C)C	inactive
CC[C@@]1(O)C(=O)OCc2c1cc1n(c2=O)Cc2cc3ccccc3nc2-1	0.132 µM (active)
CCOC(=O)c1c(C(C#N)=CN)c2ccc(Cl)c(Cl)c2n1C	inactive
COc1ccc2c(c[n+](C)c3c4cc5c(cc4ccc23)OCO5)c1OC	4.69 µM (active)
O=S(=O)(CC1CS1)c1ccc(Oc2ccccc2)cc1 (stereo unspecified)	3.72 µM (active)
C[C@@H]1[C@H](O)[C@@H](C)C=CC=CCCC=CC=CC=CC=C[C@H](O[C@H]2O[C@@H](C)[C@H](O)[C@@H](N)[C@@H]2O)CC2O[C@](O)(C[C@@H](O)[C@H](O)CC[C@@H](O)C[C@@H](O)C[C@@H](O)CC(=O)O[C@H]1C)C[C@H](O)[C@H]2C(=O)O	inactive
CCOP(=O)(OCC)C(C)NC(=O)N(CCCl)N=O (stereo unspecified)	inactive
C[C@]12CCC(=O)C(O)=C1CC[C@@H]1[C@H]3CCC(=O)[C@@]3(C)CC[C@@H]12	inactive
COc1ccc2c(c1)CN(C)CC2c1ccc(Cl)c(Cl)c1 (stereo unspecified)	23.5 µM (active)
CCNC(=O)C[C@@H]1N=C(c2ccc(Cl)cc2)c2cc(OC)ccc2-n2c(C)nnc21	0.166 µM (active)
O=S(=O)(F)Cc1ccccc1	inactive
Cc1c(C(=O)Nc2cccc(C(F)(F)F)c2)cc(-c2ccccc2)n1CCCN1CCOCC1	10.5 µM (active)
CN(C)[C@@H]1C(=O)C(C(N)=O)=C(O)[C@@]2(O)C(=O)C3=C(O)c4c(O)cccc4[C@@](C)(O)[C@H]3[C@H](O)[C@@H]12	inactive
C[C@H]([C@H](O)CCC(C)(C)O)[C@H]1CC[C@@]2(O)C3=CC(=O)[C@@H]4C[C@@H](O)[C@@H](O)C[C@]4(C)[C@@H]3CC[C@]12C	inactive
CC(=CCCC1=CCC(C2=CC(=O)OC2O)OC1O)CCC1=C(C)CCCC1(C)C (stereo unspecified)	inactive
CCCN1CCO[C@@H]2c3cc(O)ccc3OC[C@@H]21	inactive
COc1ccc2c(c1)[C@]13CCCCC1C(C2)N(C)CC3 (stereo partly specified)	inactive
C[C@@H]1CC[C@H]2[C@@H](C)C(=O)O[C@@H]3O[C@@]4(C)CC[C@H]1[C@]32OO4	inactive
O=c1[nH]c2ccccc2n1C1CCN(Cc2ccc(-c3[nH]c4cc5ncnc5cc4nc3-c3ccccc3)cc2)CC1	10.5 µM (active)
C[C@]12COC(=O)C[C@@H]1CC[C@@H]1[C@H]2CC[C@@]2(C)[C@H]1CC[C@]2(C)O	inactive
CC(C)N[C@@H]1CCn2c(=O)[nH]c3cccc(c32)[C@@H]1O	6.62 µM (active)
c1ccc2c(CN3CCNCC3)cccc2c1	inactive
CN(C)NC(=O)CCC(=O)O	inactive
C[C@@]12OC(=O)[C@]1([C@@H](O)[C@@H]1C=CCCC1)NC(=O)[C@H]2CCCl	0.0187 µM (active)
COc1cc([C@@H]2c3cc4c(cc3[C@@H](O)C3COC(=O)C32)OCO4)cc(OC)c1O (stereo partly specified)	0.0372 µM (active)
CC1(N2CCC(n3c([C@@H]4CCCNC4)nc4ccccc43)CC2)CCCCCCC1	7.43 µM (active)
CSCC[C@@H](NC(=O)[C@@H](Cc1ccccc1)NC(=O)CNC(=O)CNC(=O)[C@@H](N)Cc1ccc(O)cc1)C(=O)O	inactive
C[C@@H]1O[C@@H](O[C@@H]2C=C3CC[C@@H]4[C@@H](CC[C@]5(C)[C@H](c6ccc(=O)oc6)CC[C@@]45O)[C@@]3(C)CC2)[C@H](O)[C@H](O)[C@H]1O	0.0074 µM (active)
O=C(Nc1ccncc1)C(=O)c1cn(Cc2ccc(Cl)cc2)c2ccccc12	0.0209 µM (active)
COc1ccc(CC2NCCc3cc(OC)c(OC)cc32)cc1OC (stereo unspecified)	inactive
